Activity calls are given as the source filed them. How the source made its calls: active means hit-call score of the fitted dose curve at least 0.9, where 1 is the maximum; inactive means score below 0.9.
Read-out: Interleukin-1 alpha (IL1a), IL1A (gene 3552)
Assay: BSK_KF3CT_IL1a: BioMAP Diversity Plus: KF3CT Assay for Interleukin-1 alpha (IL1a) Biomarker Activity (AID 2283070)
Conditions: primary human keratinocytes with fibroblasts; actives raise or lower the signal
Summary of the method: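 Primary human keratinocyte plus foreskin fibroblast co-culture, dosed and measured at 24 h in 96-well plates. IL-1a level quantified by ELISA; bidirectional fit relative to DMSO.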

Row | SMILES | outcome | AC50
1 | Nc1nc(N)c2nc(CNc3ccc(C(=O)N[C@@H](CCC(=O)O)C(=O)O)cc3)cnc2n1 | inactive | 
2 | NS(=O)(=O)c1cc2c(cc1Cl)NCNS2(=O)=O | inactive | 
3 | O=C(N[C@@H](Cc1ccccc1)[C@@H](O)C(=O)N1C[C@@H](O)[C@@H](O)C1)c1cc2cc(Cl)ccc2[nH]1 | inactive | 
4 | COc1ccc(C)cc1N | inactive | 
5 | CCc1c(C(=O)NN2CCCCC2)nn(-c2ccc(Cl)cc2Cl)c1-c1ccc(Br)cc1 |  | 9.35 µM (active)
6 | COc1ccc2c(c1)c(CC(=O)O)c(C)n2C(=O)c1ccc(Cl)cc1 | inactive | 
7 | Cc1ccc(C)c(O)c1C | inactive | 
8 | COCCOCCOC | inactive | 
9 | CN1CCN(Cc2cc(-c3ccc4[nH]c(=O)oc4c3)co2)[C@@H](c2ccc(F)cc2)C1 | inactive | 
10 | Cc1nc(-c2ccc3c(c2)CCN(CCC2CCC(NC(=O)/C=C/c4ccc(F)cc4)CC2)CC3)no1 (configuration not stated) | inactive | 
11 | O=C(O)Cc1ccccc1Nc1c(Cl)cccc1Cl | inactive | 
12 | FC(F)(F)C(F)(F)C(F)(F)C(F)(F)C(F)(F)C(F)(F)CCI | inactive | 
13 | COc1cc(-c2nc(NC(=O)c3cc4cc(C)cc(C)c4n3CC(=O)O)sc2CCC2CCCCC2)c(OC)cc1Cl |  | 4.26 µM (active)
14 | CC(=O)OC/C=C(\C)CCC=C(C)C | inactive | 
15 | CCOC(=O)C(C)(C)Oc1ccc(Cl)cc1 | inactive | 
16 | CN1CCCC1=O | inactive | 
17 | CCNc1cccc(C)c1 | inactive | 
18 | CCCCCCCCCCCCCCCCCC(=O)O | inactive | 
19 | Cc1oc(-c2ccccc2)nc1CCOc1cccc2c1ccn2CCC(=O)O | inactive | 
20 | CC1(C)NC(=O)NC1=O | inactive | 
21 | Cc1ccccc1Cl | inactive | 
22 | Cc1cc(NC(=O)C(=O)O)cc(C)c1Oc1ccc(O)c2c1CCC2 | inactive | 
23 | Cc1cccc(Nc2cc(Cl)nc(SCC(=O)O)n2)c1C | inactive | 
24 | CC(C)(C)c1cc(O)c(C(C)(C)C)cc1O | inactive | 
25 | Cc1nc(C)nc(N2C[C@@H](C)N(c3ccnc([C@@H](C)O)n3)[C@@H](C)C2)n1 | inactive | 
26 | CC(=O)Oc1ccccc1C(=O)O | inactive | 
27 | CCCCCCOCCO | inactive | 
28 | CCCCCCCCCCCCCCCC | inactive | 
29 | C[Si]1(C)O[Si](C)(C)O[Si](C)(C)O[Si](C)(C)O1 | inactive | 

Read-out: TIMP metallopeptidase inhibitor 2 (TIMP2), TIMP2 (gene 7077)
Assay: BSK_KF3CT_TIMP2: BioMAP Diversity Plus: KF3CT Assay for TIMP metallopeptidase inhibitor 2 (TIMP2) Biomarker Activity (AID 2283071)
Conditions: primary human keratinocytes with fibroblasts; actives raise or lower the signal
Summary of the method: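 Human primary keratinocyte/foreskin fibroblast co-culture dosed with chemical and sampled at 24 h. TIMP-2 levels quantified by ELISA; bidirectional fitting against DMSO negative control as baseline.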

Row | SMILES | outcome | AC50
30 | Nc1nc(N)c2nc(CNc3ccc(C(=O)N[C@@H](CCC(=O)O)C(=O)O)cc3)cnc2n1 | inactive | 
31 | NS(=O)(=O)c1cc2c(cc1Cl)NCNS2(=O)=O | inactive | 
32 | O=C(N[C@@H](Cc1ccccc1)[C@@H](O)C(=O)N1C[C@@H](O)[C@@H](O)C1)c1cc2cc(Cl)ccc2[nH]1 |  | 11.9 µM (active)
33 | COc1ccc(C)cc1N | inactive | 
34 | CCc1c(C(=O)NN2CCCCC2)nn(-c2ccc(Cl)cc2Cl)c1-c1ccc(Br)cc1 |  | 5.8 µM (active)
35 | COc1ccc2c(c1)c(CC(=O)O)c(C)n2C(=O)c1ccc(Cl)cc1 | inactive | 
36 | Cc1ccc(C)c(O)c1C | inactive | 
37 | COCCOCCOC | inactive | 
38 | CN1CCN(Cc2cc(-c3ccc4[nH]c(=O)oc4c3)co2)[C@@H](c2ccc(F)cc2)C1 | inactive | 
39 | Cc1nc(-c2ccc3c(c2)CCN(CCC2CCC(NC(=O)/C=C/c4ccc(F)cc4)CC2)CC3)no1 (configuration not stated) | inactive | 
40 | O=C(O)Cc1ccccc1Nc1c(Cl)cccc1Cl | inactive | 
41 | FC(F)(F)C(F)(F)C(F)(F)C(F)(F)C(F)(F)C(F)(F)CCI | inactive | 
42 | COc1cc(-c2nc(NC(=O)c3cc4cc(C)cc(C)c4n3CC(=O)O)sc2CCC2CCCCC2)c(OC)cc1Cl |  | 1.54 µM (active)
43 | CC(=O)OC/C=C(\C)CCC=C(C)C | inactive | 
44 | CCOC(=O)C(C)(C)Oc1ccc(Cl)cc1 | inactive | 
45 | CN1CCCC1=O | inactive | 
46 | CCNc1cccc(C)c1 | inactive | 
47 | CCCCCCCCCCCCCCCCCC(=O)O | inactive | 
48 | Cc1oc(-c2ccccc2)nc1CCOc1cccc2c1ccn2CCC(=O)O | inactive | 
49 | CC1(C)NC(=O)NC1=O | inactive | 
50 | Cc1ccccc1Cl | inactive | 
51 | Cc1cc(NC(=O)C(=O)O)cc(C)c1Oc1ccc(O)c2c1CCC2 | inactive | 
52 | Cc1cccc(Nc2cc(Cl)nc(SCC(=O)O)n2)c1C | inactive | 
53 | CC(C)(C)c1cc(O)c(C(C)(C)C)cc1O | inactive | 
54 | Cc1nc(C)nc(N2C[C@@H](C)N(c3ccnc([C@@H](C)O)n3)[C@@H](C)C2)n1 | inactive | 
55 | CC(=O)Oc1ccccc1C(=O)O | inactive | 
56 | CCCCCCOCCO | inactive | 
57 | CCCCCCCCCCCCCCCC | inactive | 
58 | C[Si]1(C)O[Si](C)(C)O[Si](C)(C)O[Si](C)(C)O1 | inactive | 

Read-out: Transforming growth factor beta 1 (TGFb1), TGFB1 (gene 7040)
Assay: BSK_KF3CT_TGFb1: BioMAP Diversity Plus: KF3CT Assay for Transforming growth factor beta 1 (TGFb1) Biomarker Activity (AID 2283072)
Conditions: primary human keratinocytes with fibroblasts; actives raise or lower the signal
Summary of the method: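 Human keratinocyte plus foreskin fibroblast primary co-culture, dosed with chemical for 24 h. TGF-b1 quantified by ELISA. Activity fitted bidirectionally against DMSO negative control as baseline.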

Row | SMILES | outcome | AC50
59 | Nc1nc(N)c2nc(CNc3ccc(C(=O)N[C@@H](CCC(=O)O)C(=O)O)cc3)cnc2n1 | inactive | 
60 | NS(=O)(=O)c1cc2c(cc1Cl)NCNS2(=O)=O | inactive | 
61 | O=C(N[C@@H](Cc1ccccc1)[C@@H](O)C(=O)N1C[C@@H](O)[C@@H](O)C1)c1cc2cc(Cl)ccc2[nH]1 | inactive | 
62 | COc1ccc(C)cc1N | inactive | 
63 | CCc1c(C(=O)NN2CCCCC2)nn(-c2ccc(Cl)cc2Cl)c1-c1ccc(Br)cc1 |  | 6.72 µM (active)
64 | COc1ccc2c(c1)c(CC(=O)O)c(C)n2C(=O)c1ccc(Cl)cc1 | inactive | 
65 | Cc1ccc(C)c(O)c1C | inactive | 
66 | COCCOCCOC | inactive | 
67 | CN1CCN(Cc2cc(-c3ccc4[nH]c(=O)oc4c3)co2)[C@@H](c2ccc(F)cc2)C1 | inactive | 
68 | Cc1nc(-c2ccc3c(c2)CCN(CCC2CCC(NC(=O)/C=C/c4ccc(F)cc4)CC2)CC3)no1 (configuration not stated) | inactive | 
69 | O=C(O)Cc1ccccc1Nc1c(Cl)cccc1Cl | inactive | 
70 | FC(F)(F)C(F)(F)C(F)(F)C(F)(F)C(F)(F)C(F)(F)CCI | inactive | 
71 | COc1cc(-c2nc(NC(=O)c3cc4cc(C)cc(C)c4n3CC(=O)O)sc2CCC2CCCCC2)c(OC)cc1Cl |  | 1.68 µM (active)
72 | CC(=O)OC/C=C(\C)CCC=C(C)C | inactive | 
73 | CCOC(=O)C(C)(C)Oc1ccc(Cl)cc1 | inactive | 
74 | CN1CCCC1=O | inactive | 
75 | CCNc1cccc(C)c1 | inactive | 
76 | CCCCCCCCCCCCCCCCCC(=O)O | inactive | 
77 | Cc1oc(-c2ccccc2)nc1CCOc1cccc2c1ccn2CCC(=O)O | inactive | 
78 | CC1(C)NC(=O)NC1=O | inactive | 
79 | Cc1ccccc1Cl | inactive | 
80 | Cc1cc(NC(=O)C(=O)O)cc(C)c1Oc1ccc(O)c2c1CCC2 | inactive | 
81 | Cc1cccc(Nc2cc(Cl)nc(SCC(=O)O)n2)c1C | inactive | 
82 | CC(C)(C)c1cc(O)c(C(C)(C)C)cc1O | inactive | 
83 | Cc1nc(C)nc(N2C[C@@H](C)N(c3ccnc([C@@H](C)O)n3)[C@@H](C)C2)n1 | inactive | 
84 | CC(=O)Oc1ccccc1C(=O)O | inactive | 
85 | CCCCCCOCCO | inactive | 
86 | CCCCCCCCCCCCCCCC | inactive | 
87 | C[Si]1(C)O[Si](C)(C)O[Si](C)(C)O[Si](C)(C)O1 | inactive | 

From PubChem BioAssay (EPA / NIEHS)
